Screens (PubChem)
The list is not random: actives were taken first. Their share in the collection is about 2.9%.
FID counter = counter-screen for HCV NS3 helicase inhibitors: DNA intercalator displacement. DNA fluorescent intercalator displacement, fluorescence. inhibition, % at 7.9 µM. 290,000 tested, 0.17% active. AID 1845; in the data active means inhibition above about 37%;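 further: 0% = vehicle and 100% = reference compound; higher means more ethidium bromide displaced from hairpin DNA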
MEKK2 mut-MEK5 = signal of MEK5 binding to mutant human MEKK2 PB1 domain; percent response, % at 10 µM; 290,000 tested, 0.35% active; bead flow cytometry, Alexa488-MEK5 binding to MEKK2 mutant; in the data active means percent response above about 24%, passing the limit was not always enough
MEKK2wt PB1 HTS = raises or lowers MEK5 binding to wildtype human MEKK2 PB1 domain; Q9Y2U5; bead flow cytometry, Alexa488-MEK5 binding to MEKK2 WT; actives lie on both sides; binding response (% of control), % at 10 µM; 290,000 tested, 1.1% active; AID 1531; in the data active means binding response below about 67% or above about 130%
dFosB act = enhances mouse delta FosB homodimer DNA binding. P13346. purified delta FosB, TAMRA-CDK5 oligo fluorescence polarization; percent of positive-control signal above neutral wells. activation, % at 25 µM. 340,000 tested, 0.99% active;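 active means mean activation above about 17%, with every replicate also reaching it, limit read from the data, passing the limit was not always enough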
Target sequence (P13346 whole entry, looked up): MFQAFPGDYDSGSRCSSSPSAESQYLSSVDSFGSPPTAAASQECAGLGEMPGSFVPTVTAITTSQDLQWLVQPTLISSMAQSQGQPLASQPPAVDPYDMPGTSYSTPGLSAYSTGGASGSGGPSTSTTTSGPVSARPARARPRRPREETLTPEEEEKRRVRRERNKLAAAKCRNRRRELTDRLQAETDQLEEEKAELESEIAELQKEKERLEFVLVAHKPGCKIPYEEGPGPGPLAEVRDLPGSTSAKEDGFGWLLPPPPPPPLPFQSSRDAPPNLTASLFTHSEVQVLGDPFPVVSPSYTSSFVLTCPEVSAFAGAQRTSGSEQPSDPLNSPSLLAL
MEKK3 PB1 HTS = MEKK3-MEK5 PB1 interaction, increase or decrease | bead-based flow cytometry, Alexa488-MEK5 binding to MEKK3; actives lie on both sides; 0 = blocked by unlabeled MEK5, 100 = vehicle | AID 1529 | Q99759 | 290,000 tested, 1.4% active | binding response (% of control), % at 10 µM;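 active means binding response more than 3 SD above or below the average of its plate-row segment, actives on both sides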;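 further: Alexa488 bead fluorescence after subtracting the streptavidin-only scavenger bead signal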
MEKK2wt confirm = raises or lowers MEK5 binding to wildtype human MEKK2, retest | shares compounds with MEKK3 PB1 HTS | bead flow cytometry, Alexa488-MEK5 binding to MEKK2 WT; actives lie on both sides | binding response (% of control), % at 10 µM | 5,900 tested, 2.4% active | AID 1892; in the data active means binding response below about 16% or above about 210%; inactive means in between
MEKK2mut confirm = signal of MEK5 binding to mutant human MEKK2, retest. shares compounds with MEKK3 PB1 HTS. bead flow cytometry, Alexa488-MEK5 binding to MEKK2 mutant. percent response, % at 10 µM. 5,900 tested, 2% active. AID 1893; in the data active means percent response mostly above about 71%, no sharp cut-off; inactive means mostly below about 38%;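 further: higher means compound restores mutant binding toward wildtype level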
MEKK3-MEK5 inh = confirmation of inhibitors of MEK5 binding to human MEKK3; shares compounds with MEKK3 PB1 HTS; bead flow cytometry, Alexa488-MEK5 binding to MEKK3; hits give low values; binding response (% of control), % at 10 µM; 5,900 tested, 1.8% active; AID 1894;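 active means binding response below 72% of control, or above a set upper limit, though filed actives all read lower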;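 further: 100% = DMSO only wells and 0% = binding blocked by excess unlabeled MEK5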
Active calls of the source: *; ? = inconclusive; . = not tested or not shown; [ ] = remark or other dose.

SMILES	FID counter	MEKK2 mut-MEK5	MEKK2wt PB1 HTS	dFosB act	MEKK3 PB1 HTS	MEKK2wt confirm	MEKK2mut confirm	MEKK3-MEK5 inh
Cc1cccc(C)c1NC(=O)Cn1nnc(-c2ccc(CN3CCC(C)CC3)cc2)n1	3	6	137	-2	144*	99	4	98
Cc1ccccc1OCC(=O)OC(C)CN1CCN(C)CC1 (configuration not stated)	4	-37	73	-4	69*[inhibitor]	111	10	107
[O-]/C(=C(\C(=S)NCc1ccccc1)[n+]1ccccc1)c1ccc(Cl)s1	1	-3	81	-3	74*[inhibitor]	102	-3	102
Cc1ccc(CNC(=O)C2CCN(c3nnc(N4CCCC4=O)s3)CC2)cc1	-27	3	97	-9	97	.	.	.
OC(COCC1COc2ccccc2O1)CN1CCN(c2ccccn2)CC1 (configuration not stated)	0	24*	117	-3	114	106	7	107
Cc1nnc(SC(C)C(=O)Nc2ccc(Cl)cc2Cl)[nH]c1=O (configuration not stated)	.	.	.	-3	.	.	.	.
O=C(c1ccccc1)N1CCN(Cc2ccccc2)CC1	-35	4	102	-4	99	.	.	.
Clc1ccc(-c2csc3ncnc(N4CCc5ccccc5C4)c23)cc1	-4	0	102	-2	131*	106	-1	97
O=C(O)C(c1ccccc1)N1C(=O)/C(=C\c2ccc(-c3ccccc3Cl)o2)SC1=S (configuration not stated)	23	-8	90	-16	97	.	.	.
COc1ccccc1NS(=O)(=O)c1cc(NC(=O)CN2C(=O)NC3(CCCC3)C2=O)ccc1C	.	.	.	-10	.	.	.	.
CCN(CC)CCCNC(=S)N1CCN(c2nc(-c3ccc(F)cc3)cs2)CC1	31	27*	186*	-9	110	143	31	107
Cn1nc(CSc2ccccc2)c(C=O)c1Cl	7	0	112	-3	116	.	.	.
COc1ncnc2c1sc1nc(-c3ccccc3)c3c(c12)CCCC3	-3	0	107	-8	146*	96	-3	102
CCN(c1ccc(N=Cc2c(O)n(Cc3ccc(OC)cc3)c(=O)c3ccccc23)cc1)C(C)C	-3	175*	.	-17	56*[inhibitor]	98	-4	94
Cc1cc(C)c(NC(=O)c2ccc(CNS(=O)(=O)c3cc(C(F)(F)F)ccc3Cl)cc2)c(C)c1	-23	1	104	-13	130*	96	0	99
Cc1ccc(NC(=O)c2cc(C)nc3ccccc23)cc1	-16	12	109	-3	105	.	.	.
Cc1ccc(C(=O)Nc2cnc3ccccn3c2=O)cc1	-1	-3	96	-1	102	.	.	.
COc1cc(C(CCN2CCCCC2)c2c(OC)cc(OC)c3c(C)cc(=O)oc23)cc(OC)c1OC (configuration not stated)	.	6	141*	0	118	105	4	100
c1ccc2c(c1)CCN2CCN1CCc2ccccc21	0	2	99	?	98	.	.	.
COc1ccc(C(CCN2CCOCC2)c2c(OC)cc(OC)c3c(-c4ccccc4)cc(=O)oc23)cc1 (configuration not stated)	.	.	.	6	.	.	.	.
CC1CCCCC1NC(=O)COc1cccnc1[N+](=O)[O-] (configuration not stated)	.	.	.	10	.	.	.	.
CCC(=O)OC1(C)C(=O)C2=COC(c3ccc(OC)cc3)=CC2=C(Br)C1=O (configuration not stated)	.	-2	99	-2	93	.	.	.
Clc1ccc(CNCCCSc2ncccn2)cc1	3	8	108	-3	103	.	.	.
CC1(C)Cc2c(ccc3ccccc23)-c2nnc(-c3cccnc3)n21	-23	-22	-8.0*[inhibitor]	-17	0.0*[inhibitor]	103	2	100
